HCMV inh – inhibitors of human cytomegalovirus | HFF cells, HCMV-luciferase reporter, 72 h; active compounds read low | activity change, negative = inhibition, % at 57.5 µM | 4.5% of 410,000 active; in the data active = activity change below about -60%; inconclusive = no clear call, values can overlap the other calls; inactive = above about -39%
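Luciferase read-out from HCMV-luciferase-infected HFFs (MOI 1 PFU/cell) 72 h post infection at 37C; compounds added after 16 h cell attachment; activity normalized between buffer-only basal and Salinomycin (10uM) inhibitor controls.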
HCV inhibitor – blocks hepatitis C virus; Huh7.5.1 HCVcc-Cre infection, luciferase reporter, 44 h; Potency, µM (top dose mostly 41.8 µM), most hits filed as inhibitors; 3.4% of 340,000 active; AID 651820; active = well fitted inhibition curve with a large enough effect; inconclusive = small, poorly fitted or top-dose-only effect, or another doubt; inactive = no such curve, though single readings can be large or run the other way
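Compounds are dispensed onto cells plated 4 h earlier at 1,000 per well, with HCVcc-Cre virus (about 0.5 moi) added next. Following 44 h of culture, luminescent signal is measured for 15 sec after 15 min with substrate at room temperature.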
MARV entry inh – inhibitors of Marburg virus binding or cell entry; Marburg virus pseudotyped entry inhibition, cell reporter; Potency, µM (titrated, usually from 37.8 µM), most hits filed as inhibitors; 1.8% of 300,000 active; AID 540276; calls by dose curve; tested in HEK293 cells
Lassa entry inh – blocks Lassa virus binding to or entry into cells; Lassa virus pseudotype entry inhibition, cell reporter; Potency, µM (series often up to 37.9 µM), actives largely listed as inhibitors; 1.2% of 300,000 active; AID 540256; calls by dose curve; tested in HEK293 cells; also: nearly all actives have a fitted effect of over 50% in size
FMDV inh – antivirals against foot and mouth disease virus. AID 1159524. FMDV antiviral cell-based qHTS. 1.2% of 410,000 active. Potency, µM (titrated, usually from 57.9 µM), most hits filed as inhibitors; calls by dose curve; tested in HEK293T cells; also: read-out not given here; nearly all actives have a fitted effect of over 45% in size
Numbers stand for hits; – = inactive; ? = inconclusive; · = no result given; + = active, no number; ! = a repeat was not active. Sampled rows, rich in hits. Any-hit rate of the full collection: about 7.9%.

SMILES | HCMV inh | HCV inhibitor | MARV entry inh | Lassa entry inh | FMDV inh
CCOc1ccccc1N(CC(=O)Nc1cc(OC)ccc1OC)S(=O)(=O)c1ccccc1 | -102 | ? | · | · | –
CCOc1ccccc1NC(=O)CN(C)S(=O)(=O)c1ccc2nc(C)sc2c1 | – | · | – | – | –
O=C(CCn1c(=O)c2cccn2c2cccnc21)N1CCN(c2ccccc2)CC1 | – | · | · | – | –
CCN1CCN(c2cc(C)c3cc(NC(=O)/C=C/c4cccc(Cl)c4)ccc3n2)CC1 | -101.4 | · | 5.62µM | – | –
C=CCNC(=O)c1ccccc1NC(=O)c1ccc(Cl)c(S(=O)(=O)Nc2cc(C)ccc2C)c1 | – | 13µM | ? | ? | –
CCCc1cc(=O)oc2cc(C)cc(OCC(=O)Nc3cccnc3)c12 | + | ? | · | · | –
CC(=O)N[C@@H](CS)C(=O)O | – | 10µM! | ? | ? | –
CCOC(=O)Nc1nc(-c2ccccc2)c(C(=O)c2ccccc2)s1 | – | ? | ? | ? | –
COc1ccc(CNCc2ccc3c(c2)n(C)c(=O)n3C)cc1 | – | · | – | – | –
Cc1cc(C)c(C(=O)CSc2nnc(C)s2)c(C)c1 | -61.5 | – | – | – | –
CCC1CSC(Nc2ccc(C(=O)/C=C/c3cccc(C)c3)cc2)=N1 (stereo not drawn) | -63 | ? | ? | – | –
Cc1cccc(-c2nc(CCNC(=O)c3ccco3)cs2)c1 | -68! | · | · | – | –
Cc1cc(Nc2nc3ccccc3nc2Cl)n(-c2ccccc2)n1 | -90.0 | ? | ? | ? | ?
Cc1ccc2nc(SCC(=O)NC3CCCc4ccccc43)[nH]c2c1 (stereo not drawn) | ? | 11µM | ? | ? | –
CC(C)(CN1CCNCC1)NS(=O)(=O)c1ccc(Cl)cc1 | – | 4µM | · | · | ?
COC(=O)c1cccc(C(=O)N2CCc3c(cnc(C)c3CNC(=O)c3ccsc3)C2)c1 | · | · | · | · | –
Cc1cn2c(=O)cc(COC(=O)C(C)Oc3ccccc3)nc2s1 (stereo not drawn) | – | · | · | – | –
S=c1[nH]nc(-c2cc(-c3ccccc3)n[nH]2)n1/N=C/C(Br)=C/c1ccccc1 | -100.1 | ? | ? | ? | ?
O=[N+]([O-])c1ccc(N/N=C/c2ccccc2O)cc1 | – | ? | · | · | –
Cc1c(Cl)cccc1NS(=O)(=O)c1c(C(=O)N2CCOCC2)c(C)n(C)c1C | ? | – | – | – | –
CCN(CC)S(=O)(=O)c1ccc(NC(=O)c2ccc(N3CCCC3=O)cc2)cc1 | -76 | ? | ? | ? | ?
COc1cc2c(cc1NC(=O)CSc1nc3ccccc3[nH]1)oc1ccccc12 | ? | 8.9µM | 21µM | ? | –
COCc1cn(CC[C@@H]2CC[C@@H](NC(=O)Nc3ccc4c(c3)OCO4)[C@@H](CO)O2)nn1 | – | · | · | · | –
Cc1nc(SCc2ccccc2C)n[nH]1 | – | – | – | – | –
CCOc1ccc(CCNC(=O)COC(=O)c2c(C)nn(-c3ccccc3)c2C)cc1OCC | -99 | ? | – | – | –
SMILES | HCMV inh | HCV inhibitor | MARV entry inh | Lassa entry inh | FMDV inh
CC12C=C(C=CCCc3ccco3)C(C)(C1)C(CCc1ccco1)CC2=O (stereo not drawn) | · | · | – | · | ·
Cc1cccc(C)c1Nc1c(-c2cccs2)nc2ncccn12 | – | · | ? | – | –
COc1ccc2c(C)cc(SCC(=O)NC3CCCC3)nc2c1 | – | – | · | · | ?
COc1cccc(C(=O)N2CCCC(c3nc(-c4cccs4)no3)C2)c1 (stereo not drawn) | -103.5 | – | – | – | –
S=C(N/N=C1\CCc2ccccc21)NC1CCCCC1 | – | 8.91µM | ? | – | –
CC(C)c1ccc(-c2nnc3n(CCc4ccccc4)c(=O)c4ccccc4n23)cc1 | – | · | – | – | 28µM
O=C(CC(=O)Nc1ccccc1[N+](=O)[O-])Nc1ccccc1[N+](=O)[O-] | -65 | – | ? | – | –
Cc1ccc(-c2nc(NCc3cccnc3)c3ccccc3n2)cc1 | – | ? | – | – | –
CCc1nn(Cc2c(C)cc(C)cc2C)c(=O)c2cc3cc(C)ccc3n12 | – | · | ? | – | –
Cc1noc(C)c1COc1ccccc1C(=O)N1CCN(S(=O)(=O)c2ccccc2C(F)(F)F)CC1 | – | – | – | – | –
C=CCN1C(=O)CSc2ccc(C(=O)NCCC3=CCCCC3)cc21 | – | ? | ? | 7.3µM | ?
O=C(CCC(=O)NNC(=O)COc1ccc(Br)cc1)NCc1ccccc1 | – | – | ? | – | –
CC1CCc2c(sc(NC(=O)c3cc(-c4cccc(Cl)c4)on3)c2C(N)=O)C1 (stereo not drawn) | – | · | – | – | –
O=C(COC(=O)c1ccccc1C(=O)c1ccc(Cl)cc1)NCCc1ccccc1 | -76 | – | ? | – | –
O=C(CSc1nc2c([nH]c3ccccc32)c(=O)n1-c1cccc(Cl)c1)N1CCOCC1 | -92.9! | ? | · | – | –
O=C(CSc1nc2c([nH]c3ccccc32)c(=O)n1-c1ccccc1)N1CCOCC1 | – | ? | – | – | –
CCCOC(=O)Nc1nc(-c2ccc(C)cc2)c(C)s1 | ? | – | – | 11µM | –
O=C1NN(c2ccccc2)C(=O)C1=Cc1ccccc1O | – | · | · | · | –
CC(=O)NNC(=O)c1csc(-c2csc(C)n2)n1 | – | – | – | – | –
CC(=O)C(C(=O)Nc1c(C)cccc1C)N(C(=O)Cc1ccc([N+](=O)[O-])cc1)c1ccccc1 (stereo not drawn) | – | · | · | · | ·
Cc1cccc(NC(=O)/C(C#N)=C/c2cn(CC(=O)NCc3ccco3)c3ccccc23)c1 | -63.1 | ? | ? | – | –
COc1ccc(CNC(=O)c2ccc3c(c2)N(Cc2ccc(C)cc2)CCS3)cc1 | – | · | ? | ? | –
NC1=NC2CS(=O)(=O)CC2S1 (stereo not drawn) | – | – | ? | – | –
Cc1ccc2nc(Cl)c3nnnn3c2c1 | · | ? | – | – | 13µM
C=C(C)Cn1c(SCC#N)nc2ccccc2c1=O | – | – | – | – | –
SMILES | HCMV inh | HCV inhibitor | MARV entry inh | Lassa entry inh | FMDV inh
COc1cccc(COc2cc3ccccc3nc2C)c1 | -79.5 | 5.62µM | ? | ? | ?
CCOC(=O)c1c(C)[nH]c(C(=O)N2CCN(c3ccc(OC)cc3)CC2)c1C | – | – | ? | 7.94µM | –
COc1ccc(C(C)(O)c2nc(-c3cccc(C(F)(F)F)c3)cs2)cc1 (stereo not drawn) | -67 | · | · | · | –
CCN(CC)C(=O)c1sc2c(c1C)c(=O)n(CCc1ccccc1)c(=O)n2Cc1ccc(F)cc1Cl | – | · | · | – | –
CCN(C(=O)C1CCN(c2nc(-c3ccc(OC)cc3)no2)CC1)c1ccc(OC)cc1 | -73 | 8.9µM | · | · | ?
Oc1ccccc1-c1cc(-c2ccccc2Cl)[nH]n1 | – | – | – | 10µM | –
Cc1ccc(F)cc1NC(=O)c1ccc(Cn2nc(N3CCN(c4ccccc4)CC3)ccc2=O)o1 | -73 | · | · | ? | 35µM
O=C(CN1C(=O)NC2(CCCCC2)C1=O)Nc1ccccc1N1CCCCC1 | – | – | · | · | –
COc1ccc(-c2nc(CCNC(=O)c3cccs3)cs2)cc1 | ? | 35µM | · | ? | ?
COc1ccc(Nc2nc(S(=O)(=O)c3ccc(C)cc3)c(Cl)s2)cc1 | -94.1 | ? | ? | – | ?
CCN(CC)S(=O)(=O)N1CCC(C(=O)NCC2COc3ccccc3O2)CC1 (stereo not drawn) | · | ? | – | – | –
O=C(Nc1ccc(S(=O)(=O)N2CCCCCC2)cc1)c1[nH]ncc1[N+](=O)[O-] | -87 | · | · | · | ·

Screening data deposited in PubChem BioAssay by National Center for Advancing Translational Sciences (NCATS).
